# According to publication PMC7862700, “An all-to-all approach to the identification of sequence-specific readers for epigenetic DNA modifications on cytosine”:
# Legend:
# Experiment in all cases: DAPPL (digital affinity profiling via proximity ligation, sequencing); 10 mM Tris-HCl pH 7.5, 50 mM NaCl, 1 mM DTT, 4% glycerol, room temperature, 30 min; GST-TFs on glutathione beads, 16-mer random dsDNA library, 0.1% formaldehyde crosslink after washing; high values mean tight binding
# FEV = target: T1, FEV (Homo sapiens, UniProt Q99581 1-238); conditions: protein: recombinant; tags: N-terminal GST; dsDNA, one strand shown
# T1 sequence: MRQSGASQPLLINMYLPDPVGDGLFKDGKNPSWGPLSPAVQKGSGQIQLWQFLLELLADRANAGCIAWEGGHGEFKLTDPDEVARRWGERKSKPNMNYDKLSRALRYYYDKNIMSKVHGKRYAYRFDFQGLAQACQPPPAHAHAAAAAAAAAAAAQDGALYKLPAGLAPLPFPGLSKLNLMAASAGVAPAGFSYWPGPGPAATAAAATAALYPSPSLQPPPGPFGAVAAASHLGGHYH
# Method in brief: (§1)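 GST fusions of human transcription factors were expressed in yeast and captured with glutathione beads. Once given DNA barcodes and pooled alongside a tag-only sample, they were incubated for 30 min at room temperature with 200 nmole of a random double-stranded 16-mer DNA library in Tris/NaCl/DTT/glycerol buffer, then washed, crosslinked (0.1% formaldehyde), proximity-ligated, PCR-amplified and sequenced on an Illumina NextSeq500. The binding signal of each hexamer is its read frequency for a factor divided by its frequency for the tag-only sample.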
# ETV5 = ETV5 (Homo sapiens, UniProt P41161 1-510); conditions: protein: recombinant; tags: N-terminal GST; dsDNA, one strand shown
# Method in brief: as §1
# HSF1 = HSF1 (Homo sapiens, UniProt Q00613 1-529); conditions: protein: recombinant; tags: N-terminal GST; chain copies: 3; dsDNA, one strand shown
# Method in brief: as §1
# SPIC = target: T2, SPIC (Homo sapiens, UniProt Q8N5J4 1-248); conditions: protein: recombinant; tags: N-terminal GST; dsDNA, one strand shown
# T2 sequence: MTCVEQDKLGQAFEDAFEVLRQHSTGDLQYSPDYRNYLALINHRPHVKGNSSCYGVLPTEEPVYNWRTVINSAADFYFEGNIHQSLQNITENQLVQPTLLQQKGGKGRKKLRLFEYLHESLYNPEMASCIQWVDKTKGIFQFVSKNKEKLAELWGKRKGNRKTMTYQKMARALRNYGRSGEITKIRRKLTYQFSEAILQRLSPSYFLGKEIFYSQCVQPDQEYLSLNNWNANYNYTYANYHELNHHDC
# Method in brief: as §1
# ELF4 = ELF4 (Homo sapiens, UniProt Q99607 1-663); conditions: protein: recombinant; tags: N-terminal GST; dsDNA, one strand shown
# Method in brief: as §1
# ELK4 = target: T3, ELK4 (Homo sapiens, UniProt P28324-2 1-405); conditions: protein: recombinant; tags: N-terminal GST; dsDNA, one strand shown
# T3 sequence: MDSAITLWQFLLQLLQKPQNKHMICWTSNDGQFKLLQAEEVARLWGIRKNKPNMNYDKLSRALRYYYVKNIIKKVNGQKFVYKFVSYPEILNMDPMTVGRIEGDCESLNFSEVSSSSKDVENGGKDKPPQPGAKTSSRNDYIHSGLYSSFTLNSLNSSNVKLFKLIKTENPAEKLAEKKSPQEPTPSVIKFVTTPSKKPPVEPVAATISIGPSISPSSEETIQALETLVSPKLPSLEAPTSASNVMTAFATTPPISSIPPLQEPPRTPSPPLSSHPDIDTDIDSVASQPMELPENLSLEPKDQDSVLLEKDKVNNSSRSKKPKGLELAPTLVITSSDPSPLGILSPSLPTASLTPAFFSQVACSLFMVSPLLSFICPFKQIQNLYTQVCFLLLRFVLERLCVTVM
# Method in brief: as §1
# ETV2 = target: T4, ETV2 (Homo sapiens, UniProt O00321 1-342); conditions: protein: recombinant; tags: N-terminal GST; dsDNA, one strand shown
# T4 sequence: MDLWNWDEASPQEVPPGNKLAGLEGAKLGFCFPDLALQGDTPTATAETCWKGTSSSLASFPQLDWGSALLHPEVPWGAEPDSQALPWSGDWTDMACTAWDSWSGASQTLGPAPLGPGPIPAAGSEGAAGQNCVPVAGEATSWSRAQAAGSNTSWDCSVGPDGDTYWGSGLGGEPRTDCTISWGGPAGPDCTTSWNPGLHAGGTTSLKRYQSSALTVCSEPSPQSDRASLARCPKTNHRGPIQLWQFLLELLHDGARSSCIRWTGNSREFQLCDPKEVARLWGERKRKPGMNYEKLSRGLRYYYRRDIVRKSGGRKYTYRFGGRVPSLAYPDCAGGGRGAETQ
# Method in brief: as §1
# ELF3 = target: T5, ELF3 (Homo sapiens, UniProt P78545 1-371); conditions: protein: recombinant; tags: N-terminal GST; dsDNA, one strand shown
# T5 sequence: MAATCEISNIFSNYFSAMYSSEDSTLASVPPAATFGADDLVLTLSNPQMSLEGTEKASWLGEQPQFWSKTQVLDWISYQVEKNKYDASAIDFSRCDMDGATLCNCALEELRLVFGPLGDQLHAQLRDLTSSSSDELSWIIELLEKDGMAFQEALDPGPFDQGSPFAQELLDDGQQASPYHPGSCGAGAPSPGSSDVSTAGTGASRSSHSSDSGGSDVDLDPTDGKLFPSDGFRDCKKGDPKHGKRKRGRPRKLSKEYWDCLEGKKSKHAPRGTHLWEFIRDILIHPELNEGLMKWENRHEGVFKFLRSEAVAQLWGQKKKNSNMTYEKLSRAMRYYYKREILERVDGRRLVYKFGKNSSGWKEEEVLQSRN
# Method in brief: as §1
# CRX = CRX (Homo sapiens, UniProt O43186 1-299); conditions: protein: recombinant; tags: N-terminal GST; dsDNA, one strand shown
# Method in brief: as §1
# ETV1 = ETV1 (Homo sapiens, UniProt P50549 1-477); conditions: protein: recombinant; tags: N-terminal GST; dsDNA, one strand shown
# Method in brief: as §1
# ERF = target: T6, ERF (Homo sapiens, UniProt P50548 1-548); conditions: protein: recombinant; tags: N-terminal GST; dsDNA, one strand shown
# T6 sequence: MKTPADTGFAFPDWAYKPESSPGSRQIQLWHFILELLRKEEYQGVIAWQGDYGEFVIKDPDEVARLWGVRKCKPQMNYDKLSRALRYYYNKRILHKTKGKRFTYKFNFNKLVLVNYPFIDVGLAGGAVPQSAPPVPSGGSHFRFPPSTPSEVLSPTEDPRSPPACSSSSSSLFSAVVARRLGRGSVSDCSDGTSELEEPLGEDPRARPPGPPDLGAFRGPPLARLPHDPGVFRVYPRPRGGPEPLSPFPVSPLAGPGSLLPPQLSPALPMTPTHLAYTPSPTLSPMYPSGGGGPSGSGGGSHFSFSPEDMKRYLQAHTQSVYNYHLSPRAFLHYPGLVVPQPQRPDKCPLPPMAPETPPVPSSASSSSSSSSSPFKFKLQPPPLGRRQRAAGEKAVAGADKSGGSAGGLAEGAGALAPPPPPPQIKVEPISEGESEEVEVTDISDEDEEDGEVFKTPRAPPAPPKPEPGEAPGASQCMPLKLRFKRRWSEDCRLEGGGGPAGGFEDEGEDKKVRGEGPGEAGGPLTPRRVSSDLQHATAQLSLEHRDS
# Method in brief: as §1
# ETV3L = target: T7, ETV3L (Homo sapiens, UniProt Q6ZN32 1-361); conditions: protein: recombinant; tags: N-terminal GST; dsDNA, one strand shown
# T7 sequence: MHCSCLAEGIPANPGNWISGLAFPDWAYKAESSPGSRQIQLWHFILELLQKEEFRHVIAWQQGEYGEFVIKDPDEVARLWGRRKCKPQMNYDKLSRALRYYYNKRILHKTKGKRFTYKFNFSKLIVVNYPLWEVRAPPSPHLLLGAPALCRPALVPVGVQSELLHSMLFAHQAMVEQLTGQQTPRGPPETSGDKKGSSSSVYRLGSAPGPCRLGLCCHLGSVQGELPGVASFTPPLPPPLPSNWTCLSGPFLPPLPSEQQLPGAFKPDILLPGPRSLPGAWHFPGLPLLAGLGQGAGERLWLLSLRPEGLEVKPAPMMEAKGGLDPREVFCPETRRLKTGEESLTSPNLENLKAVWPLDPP
# Method in brief: as §1
# ETS2 = target: T8, ETS2 (Homo sapiens, UniProt P15036 1-469); conditions: protein: recombinant; tags: N-terminal GST; dsDNA, one strand shown
# T8 sequence: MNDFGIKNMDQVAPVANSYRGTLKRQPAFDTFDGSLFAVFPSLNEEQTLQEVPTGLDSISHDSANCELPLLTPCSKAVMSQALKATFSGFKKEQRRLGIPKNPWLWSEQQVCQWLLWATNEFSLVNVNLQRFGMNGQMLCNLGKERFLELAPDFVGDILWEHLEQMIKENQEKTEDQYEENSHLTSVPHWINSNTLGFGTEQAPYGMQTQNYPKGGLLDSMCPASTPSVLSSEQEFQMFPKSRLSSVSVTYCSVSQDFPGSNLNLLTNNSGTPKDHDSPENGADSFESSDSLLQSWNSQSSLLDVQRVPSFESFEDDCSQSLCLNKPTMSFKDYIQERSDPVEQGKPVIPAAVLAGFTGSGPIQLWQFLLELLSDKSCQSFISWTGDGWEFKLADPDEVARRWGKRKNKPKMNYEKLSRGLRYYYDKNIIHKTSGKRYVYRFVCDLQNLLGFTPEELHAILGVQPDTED
# Method in brief: as §1
# SPDEF = target: T9, SPDEF (Homo sapiens, UniProt O95238 1-335); conditions: protein: recombinant; tags: N-terminal GST; dsDNA, one strand shown
# T9 sequence: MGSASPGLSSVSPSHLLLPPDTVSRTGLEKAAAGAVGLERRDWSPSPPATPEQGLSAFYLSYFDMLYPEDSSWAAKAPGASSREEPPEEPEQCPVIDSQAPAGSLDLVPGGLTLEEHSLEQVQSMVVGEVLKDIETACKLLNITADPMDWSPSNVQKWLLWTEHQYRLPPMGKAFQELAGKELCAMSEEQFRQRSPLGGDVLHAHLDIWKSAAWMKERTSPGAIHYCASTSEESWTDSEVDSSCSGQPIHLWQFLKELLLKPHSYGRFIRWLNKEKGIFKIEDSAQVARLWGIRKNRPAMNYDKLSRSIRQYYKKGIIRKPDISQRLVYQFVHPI
# Method in brief: as §1
# ETV7 = target: T10, ETV7 (Homo sapiens, UniProt Q9Y603 1-341); conditions: protein: recombinant; tags: N-terminal GST; dsDNA, one strand shown
# T10 sequence: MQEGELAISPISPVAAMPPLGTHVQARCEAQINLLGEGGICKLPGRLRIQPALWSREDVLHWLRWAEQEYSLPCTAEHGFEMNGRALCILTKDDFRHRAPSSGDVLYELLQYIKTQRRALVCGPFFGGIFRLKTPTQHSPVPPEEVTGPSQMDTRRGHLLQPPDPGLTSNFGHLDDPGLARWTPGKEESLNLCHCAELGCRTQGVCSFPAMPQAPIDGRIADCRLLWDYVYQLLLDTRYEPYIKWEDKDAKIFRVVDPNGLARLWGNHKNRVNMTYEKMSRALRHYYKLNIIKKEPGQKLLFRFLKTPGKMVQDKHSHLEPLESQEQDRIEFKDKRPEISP
# Method in brief: as §1
# ELF5 = target: T11, ELF5 (Homo sapiens, UniProt Q9UKW6-2 1-255); conditions: protein: recombinant; tags: N-terminal GST; dsDNA, one strand shown
# T11 sequence: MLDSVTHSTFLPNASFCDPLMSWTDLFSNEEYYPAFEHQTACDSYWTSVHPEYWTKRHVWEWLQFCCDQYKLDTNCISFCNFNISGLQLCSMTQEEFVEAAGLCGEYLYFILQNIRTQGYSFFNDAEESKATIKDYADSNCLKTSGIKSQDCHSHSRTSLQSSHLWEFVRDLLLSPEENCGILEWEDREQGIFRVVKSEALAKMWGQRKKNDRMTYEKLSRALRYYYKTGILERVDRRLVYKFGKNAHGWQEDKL
# Method in brief: as §1
# ETV3 = target: T12, ETV3 (Homo sapiens, UniProt P41162-2 1-143); conditions: protein: recombinant; tags: N-terminal GST; dsDNA, one strand shown
# T12 sequence: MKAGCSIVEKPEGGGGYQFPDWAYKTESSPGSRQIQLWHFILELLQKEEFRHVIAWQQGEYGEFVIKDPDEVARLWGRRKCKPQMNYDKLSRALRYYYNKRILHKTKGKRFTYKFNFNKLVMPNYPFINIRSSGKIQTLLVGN
# Method in brief: as §1
# ETV6 = ETV6 (Homo sapiens, UniProt P41212 1-452); conditions: protein: recombinant; tags: N-terminal GST; dsDNA, one strand shown
# Method in brief: as §1
# Sequence of ETV1 (P50549 whole entry): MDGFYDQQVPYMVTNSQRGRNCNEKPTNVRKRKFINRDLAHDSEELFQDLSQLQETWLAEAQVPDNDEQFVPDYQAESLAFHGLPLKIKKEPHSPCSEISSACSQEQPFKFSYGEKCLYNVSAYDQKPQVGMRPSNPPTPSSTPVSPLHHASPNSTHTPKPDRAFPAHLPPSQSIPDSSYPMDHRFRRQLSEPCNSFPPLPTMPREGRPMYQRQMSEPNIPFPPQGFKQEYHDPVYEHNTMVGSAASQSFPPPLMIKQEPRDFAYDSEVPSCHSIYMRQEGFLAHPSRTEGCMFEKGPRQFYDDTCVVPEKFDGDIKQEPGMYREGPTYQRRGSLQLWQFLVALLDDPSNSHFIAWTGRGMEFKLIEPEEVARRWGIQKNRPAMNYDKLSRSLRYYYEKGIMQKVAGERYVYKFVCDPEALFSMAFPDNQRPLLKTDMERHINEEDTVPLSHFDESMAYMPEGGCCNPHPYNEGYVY
# Sequence of ETV6 (P41212 whole entry): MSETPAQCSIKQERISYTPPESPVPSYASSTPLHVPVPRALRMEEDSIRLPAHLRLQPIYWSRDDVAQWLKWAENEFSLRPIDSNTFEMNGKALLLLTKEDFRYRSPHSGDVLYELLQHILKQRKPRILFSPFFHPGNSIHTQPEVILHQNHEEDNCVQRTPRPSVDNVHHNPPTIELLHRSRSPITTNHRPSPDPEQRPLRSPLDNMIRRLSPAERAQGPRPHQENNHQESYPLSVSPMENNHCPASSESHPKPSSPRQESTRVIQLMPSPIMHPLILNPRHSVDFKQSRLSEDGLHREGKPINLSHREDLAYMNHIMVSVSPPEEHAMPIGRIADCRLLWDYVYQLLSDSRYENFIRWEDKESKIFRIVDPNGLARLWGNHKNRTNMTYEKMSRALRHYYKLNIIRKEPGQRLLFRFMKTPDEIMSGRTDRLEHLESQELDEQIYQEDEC
# Sequence of ETV5 (P41161 whole entry): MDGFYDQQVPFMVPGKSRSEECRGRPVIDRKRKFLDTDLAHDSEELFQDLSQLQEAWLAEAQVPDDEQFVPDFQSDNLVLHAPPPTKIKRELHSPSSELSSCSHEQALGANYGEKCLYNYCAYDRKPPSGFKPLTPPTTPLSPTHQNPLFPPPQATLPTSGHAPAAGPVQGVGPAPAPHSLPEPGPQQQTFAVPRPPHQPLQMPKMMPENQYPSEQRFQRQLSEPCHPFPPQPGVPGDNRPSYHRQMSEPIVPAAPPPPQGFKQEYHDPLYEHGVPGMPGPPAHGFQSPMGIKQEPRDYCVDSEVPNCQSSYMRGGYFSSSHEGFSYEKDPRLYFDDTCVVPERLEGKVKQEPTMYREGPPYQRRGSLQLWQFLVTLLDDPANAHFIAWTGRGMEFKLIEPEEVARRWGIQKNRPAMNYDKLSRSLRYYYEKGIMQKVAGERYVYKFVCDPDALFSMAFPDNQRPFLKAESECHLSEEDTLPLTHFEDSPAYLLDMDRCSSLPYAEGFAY
# Sequence of ELF4 (Q99607 whole entry): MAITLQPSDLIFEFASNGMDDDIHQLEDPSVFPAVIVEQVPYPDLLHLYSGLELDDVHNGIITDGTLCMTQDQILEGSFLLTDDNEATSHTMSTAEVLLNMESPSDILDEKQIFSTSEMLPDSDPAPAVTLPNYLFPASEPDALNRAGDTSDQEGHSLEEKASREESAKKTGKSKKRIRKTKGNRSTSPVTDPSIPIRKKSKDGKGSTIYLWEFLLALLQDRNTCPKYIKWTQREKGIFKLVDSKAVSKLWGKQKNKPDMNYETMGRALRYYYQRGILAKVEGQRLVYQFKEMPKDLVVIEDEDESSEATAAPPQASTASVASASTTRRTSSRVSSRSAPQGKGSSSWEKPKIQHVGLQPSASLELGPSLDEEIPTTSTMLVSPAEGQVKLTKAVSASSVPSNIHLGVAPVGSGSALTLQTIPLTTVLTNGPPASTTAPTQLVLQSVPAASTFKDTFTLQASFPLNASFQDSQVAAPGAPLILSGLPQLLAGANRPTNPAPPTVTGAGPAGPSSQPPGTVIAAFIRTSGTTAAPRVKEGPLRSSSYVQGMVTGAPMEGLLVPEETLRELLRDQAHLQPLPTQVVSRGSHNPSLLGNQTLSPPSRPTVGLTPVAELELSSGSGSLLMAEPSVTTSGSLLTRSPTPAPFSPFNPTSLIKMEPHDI
# Sequence of HSF1 (Q00613 whole entry): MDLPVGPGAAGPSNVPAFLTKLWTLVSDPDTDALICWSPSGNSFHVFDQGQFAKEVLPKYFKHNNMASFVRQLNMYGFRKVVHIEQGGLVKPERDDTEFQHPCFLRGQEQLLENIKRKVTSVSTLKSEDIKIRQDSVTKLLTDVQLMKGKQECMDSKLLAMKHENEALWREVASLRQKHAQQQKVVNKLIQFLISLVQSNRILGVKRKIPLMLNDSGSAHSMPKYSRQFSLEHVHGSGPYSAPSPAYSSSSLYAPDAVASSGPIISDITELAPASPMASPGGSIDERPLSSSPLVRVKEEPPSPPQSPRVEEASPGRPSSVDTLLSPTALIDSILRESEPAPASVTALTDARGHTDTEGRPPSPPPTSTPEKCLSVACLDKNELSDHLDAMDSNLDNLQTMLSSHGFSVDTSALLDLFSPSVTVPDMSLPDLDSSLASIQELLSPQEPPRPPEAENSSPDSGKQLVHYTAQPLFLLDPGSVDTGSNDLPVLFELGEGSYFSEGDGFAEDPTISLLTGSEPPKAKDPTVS
# Sequence of CRX (O43186 whole entry): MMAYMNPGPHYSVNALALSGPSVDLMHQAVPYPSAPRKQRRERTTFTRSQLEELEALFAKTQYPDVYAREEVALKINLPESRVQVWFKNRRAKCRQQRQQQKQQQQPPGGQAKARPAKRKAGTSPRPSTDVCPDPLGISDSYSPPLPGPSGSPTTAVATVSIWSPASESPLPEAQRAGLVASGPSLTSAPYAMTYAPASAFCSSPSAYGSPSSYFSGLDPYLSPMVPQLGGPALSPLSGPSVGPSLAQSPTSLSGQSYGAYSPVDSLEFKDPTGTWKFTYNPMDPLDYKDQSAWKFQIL
sequence,measurement,setting,value
CTTCAC,binding signal,FEV,"1.34 fold enrichment (6-mer frequency, TF over GST control)"
same,binding signal,ETV5,"1.37 fold enrichment (6-mer frequency, TF over GST control)"
same,binding signal,HSF1,"1.18 fold enrichment (6-mer frequency, TF over GST control)"
same,binding signal,SPIC,"1.57 fold enrichment (6-mer frequency, TF over GST control)"
same,binding signal,ELF4,"1.33 fold enrichment (6-mer frequency, TF over GST control)"
same,binding signal,ELK4,"1.45 fold enrichment (6-mer frequency, TF over GST control)"
same,binding signal,ETV2,"1.43 fold enrichment (6-mer frequency, TF over GST control)"
same,binding signal,ELF3,"1.54 fold enrichment (6-mer frequency, TF over GST control)"
same,binding signal,CRX,"1.17 fold enrichment (6-mer frequency, TF over GST control)"
same,binding signal,ETV1,"1.37 fold enrichment (6-mer frequency, TF over GST control)"
same,binding signal,ERF,"1.44 fold enrichment (6-mer frequency, TF over GST control)"
same,binding signal,ETV3L,"1.44 fold enrichment (6-mer frequency, TF over GST control)"
same,binding signal,ETS2,"1.36 fold enrichment (6-mer frequency, TF over GST control)"
same,binding signal,SPDEF,"1.4 fold enrichment (6-mer frequency, TF over GST control)"
same,binding signal,ETV7,"1.45 fold enrichment (6-mer frequency, TF over GST control)"
same,binding signal,ELF5,"1.38 fold enrichment (6-mer frequency, TF over GST control)"
same,binding signal,ETV3,"1.45 fold enrichment (6-mer frequency, TF over GST control)"
same,binding signal,ETV6,"1.43 fold enrichment (6-mer frequency, TF over GST control)"
